# RAD52 anneal inh – RAD52 (human) annealing inhibition. AID 651710. 360,000 compounds, 0.46% hits. P43351. inhibition, % at 18.7 µM. recombinant RAD52 DNA annealing, FRET fluorescence;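 active = every replicate showing at least 50% inhibition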
# Target sequence (P43351 whole entry, looked up): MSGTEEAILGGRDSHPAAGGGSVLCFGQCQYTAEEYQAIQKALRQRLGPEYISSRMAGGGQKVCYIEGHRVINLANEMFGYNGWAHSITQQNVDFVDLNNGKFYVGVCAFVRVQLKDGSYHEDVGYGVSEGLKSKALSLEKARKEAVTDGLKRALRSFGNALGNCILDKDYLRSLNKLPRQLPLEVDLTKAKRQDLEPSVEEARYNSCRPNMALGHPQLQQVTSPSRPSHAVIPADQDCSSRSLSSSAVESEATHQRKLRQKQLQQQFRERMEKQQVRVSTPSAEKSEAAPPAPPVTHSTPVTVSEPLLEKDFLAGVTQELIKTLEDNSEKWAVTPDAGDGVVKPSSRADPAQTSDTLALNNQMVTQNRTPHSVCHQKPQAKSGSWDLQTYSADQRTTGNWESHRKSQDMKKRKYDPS
# CFTR F508del cor – correctors of CFTR F508del function in bronchial epithelial cells; 350,000 compounds, 0.36% hits; activity (quench increase), % at 7.58 µM; CFBE cells, YFP halide quenching; stimulated with forskolin plus potentiator P3; % fluorescence drop versus neutral controls;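 active = mean added fluorescence quench of at least 8% versus neutral control, with both replicates also reaching 8%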;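 also: cells transiently co-express mutant CFTR-F508del with the halide-sensitive YFP; corrector assay measuring rescue of mutant channel to the surface after 24 h compound exposure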
# dFosB act-1 – activators of mouse delta FosB homodimer; P13346; purified delta FosB, TAMRA-CDK5 oligo fluorescence polarization; percent of positive-control signal above neutral wells; activation, % at 25 µM; 340,000 compounds, 0.99% hits; AID 493131;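 active = mean activation above about 17%, with every replicate also reaching it, limit read from the data, passing the limit was not always enough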
# PvdQ inh – blocks Pseudomonas aeruginosa PvdQ acylase activity | inhibition, % at 10 µM | AID 488965 | 340,000 compounds, 0.063% hits | purified PvdQ acylase, fluorescence plate reader; in the data active = inhibition above about 30%, passing the limit was not always enough;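 also: 0% = vehicle neutral wells and 100% = reference inhibitor wells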
# N-glyco inh – N-linked glycosylation inhibition. D54 ERlucT glycosylation luciferase reporter, 24 h; percent of 100 nM tunicamycin response. reporter increase, % at 12.5 µM. 360,000 compounds, 0.23% hits;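 active = mean luciferase reporter signal, scaled so untreated is 0 and the glycosylation-blocking control 100, at or above a set limit in every replicate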;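 also: luciferase carries N-glycosylation sites so blocking glycosylation raises the light; 0% = median of neutral control wells and 100% = median of 100 nM tunicamycin wells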
# RAD54 inh – RAD54 (human) branch migration inhibition. Q92698. RAD54 Holliday junction branch migration, FAM/BHQ fluorescence. inhibition, % at 10.4 µM. 360,000 compounds, 0.14% hits;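 active = mean normalized replicate activity at least 40 and at least half of replicates scoring 40 or more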;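 also: 0% = median of neutral control wells and 100% = median of positive control wells; inhibitors cause a drop in the FAM fluorescence signal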
# dFosB act-2 – delta FosB (mouse) homodimer activation. purified delta FosB, TAMRA-CDK5 oligo fluorescence polarization; normalised: neutral wells 0, positive control 100. activation, % at 24.9 µM. shares compounds with dFosB act-1. 2,400 tested, under 10 active;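 active = highest replicate activation at or above 34% and every replicate reaching that threshold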;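 also: higher polarization means more probe DNA bound by delta FosB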
# Starred values were filed as active, the others as inactive; ? = inconclusive; / = no result given. An excerpt weighted towards active compounds, which were near 1.5% of everything screened.
SMILES,RAD52 anneal inh,CFTR F508del cor,dFosB act-1,PvdQ inh,N-glyco inh,RAD54 inh,dFosB act-2
C[C@@H]1CN([C@H](C)CO)S(=O)(=O)c2ccc(C3=CCCCC3)cc2O[C@@H]1CN(C)C(=O)Nc1ccc2c(c1)OCO2,17,-2,/,/,/,-1,/
CO[C@H](CN(C)C(=O)c1ccc2c(c1)OCO2)[C@H](C)CN([C@H](C)CO)S(=O)(=O)c1ccccc1,-10,-3,/,/,/,-4,/
COc1ccc(C(=O)Nc2ccccc2-c2nnn(CC(=O)Nc3ccc4c(c3)OCCO4)n2)cc1,/,/,33*,-17,-5,0,2
COc1ccc(NC(=O)Nc2ccc3c(c2)C(=O)N([C@@H](C)CO)C[C@@H](C)[C@@H](CN(C)C(=O)NC2CCCCC2)O3)cc1,3,-1,/,/,/,3,/
COc1ccc(CNCC(O)(c2ccc(Cl)cc2)c2ccc(Cl)cc2)cc1,/,/,21*,-16,-2,-3,0
O=C(CNC(=O)c1n[nH]c2ccccc12)Nc1ccc(F)c(F)c1F,-15,1,23*,-23,2,2,3
COCC(=O)Nc1ccc2c(c1)C(=O)N(C)C[C@H](OC)[C@H](C)CN(C(C)=O)[C@@H](C)CO2,-7,0,/,/,/,-9,/
Cc1nc2c3cc(Cl)ccc3n(CCN3CCOCC3)c2s1,-5,1,-3,-22,13,/,/
O=c1c2ccccc2oc2ccc(NCCCn3ccnc3)cc12,-79,4,1,-10,-16,-11,/
Cc1ccc(S(=O)c2snnc2C)cc1 (stereo unspecified),-7,-3,3,6,-3,-9,/
Cc1ccc(/C=N\NC(=O)Cc2noc3ccccc23)cc1,2,-1,22*,-18,5,-12,?
CC(=O)Nc1ccccc1-c1nc2ccccc2nc1OCC(=O)c1ccc(Br)cc1,/,/,12,-13,0,-2,/
Cc1nn(Cc2ccc(Cl)cc2Cl)c(C)c1NC(=O)Cn1nc([N+](=O)[O-])c(Cl)c1C,/,/,44*,-3,2,/,1
CN(C)C(=O)C[C@H]1CC[C@@H]2[C@H](COC[C@H](O)CN2CC2CCOCC2)O1,-8,1,/,/,/,-1,/
Cc1cccn2c(=O)c(/C=N/O)c(Nc3ccccc3F)nc12,-8,-2,20*,-3,-2,/,1
COc1cccc(NC(=O)Nc2cc(NC(=O)Nc3cccc(OC)c3)c(C)nc2C)c1,/,/,18*,-9,2,/,2
CO[C@@H]1CN(C)C(=O)c2ccc(NC(C)=O)cc2OC[C@H](C)N(S(=O)(=O)c2cn(C)cn2)C[C@H]1C,0,-1,/,/,/,-5,/
CCN(C(=O)COC(=O)COc1ccc2c(c1)CCC2)c1c(N)n(Cc2ccccc2)c(=O)[nH]c1=O,-4,-1,24*,1,3,0,-1
COc1ccc(NC(=O)C2(c3ccc(NC(=O)c4ccc(C)cc4)cc3)CCCC2)cc1,-7,1,23*,-9,0,-3,0
CCCOC(=O)c1cccc(NC(=O)COc2ccc([N+](=O)[O-])cc2)c1,-22,4,19*,-8,2,/,3
CC(C)[C@@H]1CN=C(N)N1C[C@@H]1CCCN1C[C@H](C)N1C[C@@H](Cc2ccccc2)N(CCc2ccc(Cl)c(Cl)c2)C1=N,/,/,20*,-5,-2,17,-1
Cc1csc(Sc2nc3c(c(=O)[nH]c(=O)n3C)n2Cc2ccccc2Cl)n1,/,/,-6,-5,2,8,/
COc1ccc2nc(N(CCN(C)C)C(=O)c3ccc(C(=O)c4ccccc4)cc3)sc2c1,2,5,31*,7,-4,7,0
Cc1cc(N/N=C/c2ccc(N(C)C)cc2)c2ccccc2n1,-207,0,-15,-34,0,-7,/
CCOc1ccc(NC(=O)NNC(=O)c2cc3ccccc3cc2O)cc1,-40,-5,39*,6,0,-3,0
SMILES,RAD52 anneal inh,CFTR F508del cor,dFosB act-1,PvdQ inh,N-glyco inh,RAD54 inh,dFosB act-2
N#C/C(=C/c1ccc(CNC(=O)C(=O)Nc2cc(Cl)cc(Cl)c2)o1)C(=O)NCc1cccnc1,-47,/,53*,-10,2,/,0
COc1ccc(C(=O)c2cc([N+](=O)[O-])ccc2N2CCCC2)cc1,/,/,-10,1,10,/,/
COc1ccc(Cl)cc1NC(=O)CSc1nc(NS(=O)(=O)c2ccc(C)cc2)cc(=O)[nH]1,-10,3,28*,5,-4,6,1
CCOC(=O)c1c(C)n(C)c2ccc(OCC(O)CN3CCCCCC3)cc12 (stereo unspecified),34,4,-1,-11,1,32,/
C[C@@H]1CN([C@H](C)CO)S(=O)(=O)c2ccc(C#CC3CC3)cc2O[C@@H]1CN(C)Cc1ccc(F)cc1,-18,-2,/,/,/,-13,/
NC(=O)CC(NC(=O)c1ccccc1)c1ccc(NCCc2ccc(F)cc2)c([N+](=O)[O-])c1 (stereo unspecified),-4,1,-4,-10,0,-2,/
CCOc1cc(/C=N/NC(=O)c2nnn(-c3nonc3N)c2C)ccc1OCc1ccc(C)cc1,-2,-3,/,/,3,2,/
COc1cc(/C=C/C(=O)Nc2cccnc2)cc(OC)c1OC,-4,-3,18*,5,4,10,5
CO[C@@H]1CN(C)C(=O)c2cc(NC(=O)Nc3ccc4c(c3)OCO4)ccc2OC[C@H](C)NC[C@H]1C,-139,0,/,/,/,-5,/
O=c1cc2oc3cc(O)c(O)cc3c(-c3ccccc3O)c-2cc1O,/,/,-112,-2,-3,/,/
Cc1cc(C)cc(NC(=O)CCc2nc3ccccc3[nH]2)c1,/,/,28*,0,3,-3,-1
CN(C)CCN(C(=O)c1ccc2ccccc2c1)c1nc2c(F)cc(F)cc2s1,-6,3,36*,-14,1,9,7
Cc1csc(NC(=O)c2cc3c(s2)-c2ccccc2OC3)n1,-59,2,35*,-13,-4,8,-2
Cc1ccc(-n2c(SCC(=O)Nc3cc(C)on3)nc3c([nH]c4ccccc43)c2=O)cc1,2,-2,26*,-9,0,0,3
C[C@@H]1CN([C@@H](C)CO)C(=O)c2cc(NS(=O)(=O)c3ccccc3)ccc2O[C@@H](C)CCCCO[C@@H]1CN(C)S(=O)(=O)c1ccc(Cl)cc1,-24,1,/,/,/,/,/
CN1[C@H](C(=O)Nc2ccccc2)[C@@H](CO)[C@@H]2Cn3c(ccc(-c4ccccc4)c3=O)[C@@H]21,11,-2,/,/,/,3,/
